This is part of a sample that, as a whole, favours compounds with a hit. Of some 79,000 tested, about 15% had one in any assay. The source made the active and inactive calls. No stated cut-off is given here; in the data, active means growth inhibition above about 70%; inactive means the rest.
What was measured:
[1] = NCI Yeast Anticancer Drug Screen. Data for the rad52 strain (AID 147);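 further: 0% = growth of vehicle-treated control cultures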; conditions: S. cerevisiae rad52 mutant growth inhibition, active compounds read high
Method in brief: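 Measured: yeast growth inhibition. System: strain with a defined DNA damage repair alteration. Reference: vehicle-treated control cultures.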

[2] = NCI Yeast Anticancer Drug Screen. Data for the wt1 strain (AID 149);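 further: 0% = growth of vehicle-treated wt1 cultures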; conditions: S. cerevisiae wt1 strain (SPY 50644) growth inhibition, active compounds read high
Method in brief: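 Using yeast strain wt1, compound-induced growth inhibition was determined against vehicle-treated cultures.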

[3] = NCI Yeast Anticancer Drug Screen. Data for the rad50EPP+ strain (AID 151);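 further: 0% = growth of vehicle-treated control cultures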; conditions: S. cerevisiae rad50 mutant strain, active compounds read high
Method in brief: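 One strain with a rad50 alteration (rad50EPP+) was compound-treated, its growth then compared to that of vehicle controls.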

[4] = NCI Yeast Anticancer Drug Screen. Data for the mgt1 strain (AID 153); conditions: S. cerevisiae mgt1 mutant growth inhibition, active compounds read high
Method in brief: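 After exposure of the mgt1 yeast mutant to compound, growth was measured and reported as inhibition compared with vehicle controls.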

[5] = NCI Yeast Anticancer Drug Screen. Data for the rad50 strain (AID 155);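 further: 0% = growth of vehicle-only cultures of the same strain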; conditions: S. cerevisiae rad50 strain growth inhibition, active compounds read high
Method in brief: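 Relative growth inhibition (compound vs vehicle) was measured in yeast with a defined repair-gene alteration.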

[6] = NCI Yeast Anticancer Drug Screen. Data for the mec2-1 strain (AID 157); conditions: S. cerevisiae mec2-1 strain, active compounds read high
Method in brief: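 Test agents were screened against the mec2-1 yeast strain, with defined DNA repair or cell cycle alteration. Growth was scored as inhibition against vehicle-only controls.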

[7] = NCI Yeast Anticancer Drug Screen. Data for the rad14 strain (AID 159);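 further: 0% = growth of vehicle-treated control cultures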; conditions: S. cerevisiae rad14 strain growth inhibition, active compounds read high
Method in brief: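 Screen for anticancer potential: a yeast strain altered in DNA damage repair is grown with compound, and reduced growth is quantified against vehicle controls.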

[8] = NCI Yeast Anticancer Drug Screen. Data for the sgs1 mgt1 strain (AID 161);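 further: 0% = growth of cultures given vehicle only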; conditions: S. cerevisiae sgs1 mgt1 strain, active compounds read high
Method in brief: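 Genetically altered yeast, compound exposure, growth inhibition relative to vehicle.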

[9] = NCI Yeast Anticancer Drug Screen. Data for the CLN2oe strain (AID 163);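 further: 0% = growth of vehicle-only control cultures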; conditions: S. cerevisiae CLN2oe strain, active compounds read high
Method in brief: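 Here, growth inhibition in a cell-cycle-altered yeast strain after compound exposure was quantified against vehicle control growth.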

[10] = NCI Yeast Anticancer Drug Screen. Data for the cln2 rad14 strain (AID 165);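 further: 0% = growth equal to vehicle treated cultures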; conditions: S. cerevisiae cln2 rad14 strain, active compounds read high
Method in brief: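 Growth of compound-exposed yeast (cln2 rad14 genotype) measured and expressed as inhibition relative to vehicle.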

[11] = NCI Yeast Anticancer Drug Screen. Data for the bub3 strain (AID 167); conditions: S. cerevisiae bub3 mutant strain, active compounds read high
Method in brief: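 Screening used yeast with an engineered genetic alteration affecting cell cycle control. Compound-exposed cultures were compared with vehicle cultures, and reduced growth was taken as inhibition.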

[12] = NCI Yeast Anticancer Drug Screen. Data for the wt2 strain (AID 169);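 further: 0% = growth of vehicle-treated yeast cultures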; conditions: S. cerevisiae wt2 strain growth inhibition, active compounds read high
Method in brief: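 Genetically defined yeast strains from a DNA-repair/cell-cycle panel were used. Compound-exposed yeast growth was measured, and the inhibition was calculated relative to vehicle treatment.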

[13] = NCI Yeast Anticancer Drug Screen. Data for the mlh1 strain (AID 171);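 further: 0% = growth of vehicle-treated control cultures of the same strain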; conditions: S. cerevisiae mlh1 strain growth inhibition, active compounds read high
Method in brief: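 Here the genetically defined yeast mutant is grown with each compound, and the extent to which its growth falls below that of vehicle-exposed cells is reported.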

[14] = NCI Yeast Anticancer Drug Screen. Data for the sgs1 strain (AID 173);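 further: 0% = growth of vehicle-only control cultures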; conditions: S. cerevisiae sgs1 mutant, active compounds read high
Method in brief: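 Relative growth inhibition, referenced to vehicle, was determined in a yeast strain with a defined alteration affecting DNA damage repair or cell cycle control after compound exposure.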

[15] = NCI Yeast Anticancer Drug Screen. Data for the mlh1 rad18 strain (AID 175); conditions: S. cerevisiae mlh1 rad18 strain growth inhibition, active compounds read high
Method in brief: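 In this whole-cell yeast screen, a strain with altered DNA damage repair is challenged with compound, and its growth is measured against matched vehicle-treated controls.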

[16] = NCI Yeast Anticancer Drug Screen. Data for the rad18 strain (AID 177); conditions: S. cerevisiae rad18 mutant growth inhibition, active compounds read high
Method in brief: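 Screen uses a yeast strain with a defined lesion in DNA damage repair; compound effect is read as loss of growth compared to untreated vehicle cultures.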

[17] = at 5.0 µM (retest, dose inferred, filed as 0.5)
[18] = at 50.0 µM (retest, dose inferred, filed as 5.0)

Measured: growth inhibition

CC(C)(CN1CCCCC1)C(=O)CC(SCCS(=O)(=O)O)c1ccccc1 (stereo not drawn)
active: [10]; [17] 72%
inactive: [1]; at 1.2 µM 6% | [1]; at 3.7 µM 4% | [1]; at 11.0 µM 25% | [1]; at 33.0 µM 34% | [1]; at 100.0 µM 18% | [2]; at 1.2 µM -63% | [2]; at 3.7 µM 1% | [2]; at 11.0 µM 0% | [2]; at 33.0 µM 4% | [2]; at 100.0 µM 10% | [3]; at 1.2 µM 1% | [3]; at 3.7 µM 0% | [3]; at 11.0 µM -1% | [3]; at 33.0 µM -1% | [3]; at 100.0 µM -5% | [4]; at 1.2 µM 1% | [4]; at 3.7 µM 5% | [4]; at 11.0 µM 6% | [4]; at 33.0 µM 8% | [4]; at 100.0 µM 12% | [5]; at 1.2 µM 1% | [5]; at 3.7 µM 4% | [5]; [17] 10% | [5]; at 11.0 µM 8% | [5]; at 33.0 µM 14% | [5]; [18] 7% | [5]; at 50.0 µM 9.6% | [5]; at 100.0 µM 11% | [6]; at 1.2 µM -1% | [6]; at 3.7 µM -4% | [6]; [17] 11% | [6]; at 11.0 µM 0% | [6]; at 33.0 µM 9% | [6]; [18] -3% | [6]; at 50.0 µM -12.1% | [6]; at 100.0 µM 8% | [7]; at 1.2 µM 3% | [7]; at 3.7 µM 9% | [7]; at 11.0 µM 17% | [7]; at 33.0 µM 31% | [7]; at 100.0 µM 39% | [8]; [17] 17% | [8]; [18] 1% | [8]; at 50.0 µM -2% | [9]; at 1.2 µM -6% | [9]; at 3.7 µM 0% | [9]; at 11.0 µM 8% | [9]; at 33.0 µM 15% | [9]; at 100.0 µM 31% | [10]; [18] 69% | [10]; at 50.0 µM 46.3% | [11]; at 1.2 µM -1% | [11]; at 3.7 µM -6% | [11]; [17] 19% | [11]; at 11.0 µM -1% | [11]; at 33.0 µM 5% | [11]; [18] 32% | [11]; at 50.0 µM 12.1% | [11]; at 100.0 µM 13% | [12]; at 1.2 µM 0% | [12]; at 3.7 µM 2% | [12]; at 11.0 µM 5% | [12]; at 33.0 µM 11% | [12]; at 100.0 µM 15% | [13]; at 1.2 µM 0% | [13]; at 3.7 µM 2% | [13]; at 11.0 µM 3% | [13]; at 33.0 µM 6% | [13]; at 100.0 µM 13% | [14]; at 1.2 µM 3% | [14]; at 3.7 µM 6% | [14]; at 11.0 µM 7% | [14]; at 33.0 µM 19% | [14]; at 100.0 µM 22% | [15]; [17] 17% | [15]; [18] -1% | [15]; at 50.0 µM 5.05% | [16]; at 1.2 µM 10% | [16]; at 3.7 µM 11% | [16]; at 11.0 µM 16% | [16]; at 33.0 µM 26% | [16]; at 100.0 µM 37%

Source: PubChem BioAssay (NCI)
